IL1B secr inh – inflammasome signaling inhibition, IL-1 beta readout; activity change, % at 57.5 µM; actives 4.7% (n = 360,000); THP-1 LPS/ATP IL-1B secretion, AlphaLISA, 16 h; stronger effect = lower value; in the data active = activity change below about -50%; inconclusive = mostly about -30% to -49%; also: % is scaled to controls: 0 for no effect and ±100 for the full control effect
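Secreted IL-1B measured by AlphaLISA bead assay after 16 h compound exposure of THP-1 cells; compounds (final up to 57.5 uM) added 1 h before LPS (250 ng/mL) and ATP (1.25 mM) stimulation; lower signal means less secretion.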
TDP1 cell noCPT – qHTS for Inhibitors of human tyrosyl-DNA phosphodiesterase 1 (TDP1): qHTS in cells in absence of CPT | DT40 Tdp1-/- hTDP1 cells, no CPT, ATP luminescence, 48 h | Potency, µM (series often up to 46.2 µM), inactives show at the top dose activity change, negative = growth inhibition, hits mostly inhibitors | actives 15% (n = 420,000) | AID 686978, 2013; also: potency is read from the fitted curve at half-maximal effect; % is scaled to controls: 0 for no effect and ±100 for the full control effect; nearly all actives have a fitted effect of over 55% in size
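No-CPT arm: Tdp1-/-;hTDP1 DT40 cells (400/well) plus compounds, incubated ≥48 hr at 37 °C. Readout CellTiter-Glo luminescence.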
TDP1 cell CPT – growth inhibition of DT40 Tdp1-/-;hTDP1 cells with camptothecin (screen for TDP1 inhibitors) | chicken DT40 Tdp1-/-;hTDP1 cells + 20 nM CPT, ATP luminescence, 48 h | Potency, µM (titrated, usually from 46.2 µM), without a hit: at the highest dose activity change, negative = growth inhibition, actives largely listed as inhibitors | actives 12% (n = 420,000); also: potency is read from the fitted curve at half-maximal effect; % is scaled to controls: 0 for no effect and ±100 for the full control effect; nearly all actives have a fitted effect of over 55% in size
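Chicken DT40 Tdp1-/- cells complemented with human TDP1, 400 cells/well, exposed to compounds plus 20 nM camptothecin for at least 48 h at 37 C; viability read as ATP content by CellTiter-Glo luminescence.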
DRD3 antagonist – blocks the human D3 dopamine receptor | max response, negative = inhibition, % | D3R cells, DiscoveRx beta-arrestin luminescence, antagonist mode; stronger effect = lower value | P35462 | AID 652054 | actives 2.5% (n = 360,000); in the data active = max response below about -50%; inconclusive = no clear call, values can overlap the other calls; also: % is scaled to controls: 0 for no effect and ±100 for the full control effect
Target sequence (P35462 whole entry, looked up): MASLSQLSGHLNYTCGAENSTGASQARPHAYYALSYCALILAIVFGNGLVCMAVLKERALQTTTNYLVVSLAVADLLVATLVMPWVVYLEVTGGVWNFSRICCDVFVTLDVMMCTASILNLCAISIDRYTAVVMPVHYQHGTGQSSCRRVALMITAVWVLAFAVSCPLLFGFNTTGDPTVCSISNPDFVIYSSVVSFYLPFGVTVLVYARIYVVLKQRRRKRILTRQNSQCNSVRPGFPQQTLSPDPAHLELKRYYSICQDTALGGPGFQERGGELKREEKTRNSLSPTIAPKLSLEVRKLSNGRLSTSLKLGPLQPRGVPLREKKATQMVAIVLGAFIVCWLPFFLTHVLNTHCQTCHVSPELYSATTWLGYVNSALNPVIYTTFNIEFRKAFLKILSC
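Cells plated overnight at 1500 cells/well, then exposed to library compounds with dopamine controls for 90 minutes at 37 degrees C. DiscoveRx reagent added for 30–60 minutes at room temperature; luminescence read, quantitative HTS format.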
ClpP mod – qHTS Assay for Activators of ClpP; purified B. subtilis ClpP, FRET peptide cleavage, 20 min; Potency, µM (top dose mostly 57.5 µM), for inactives: at the highest dose activity change, negative = active; actives 1.9% (n = 340,000); active = well fitted falling curve with a large enough effect; inconclusive = small, poorly fitted or top-dose-only effect; inactive = no such curve, though single readings can be large or run the other way; also: potency is read from the fitted curve at half-maximal effect; the source files actives as falling curves though it sought activators and does not explain the sign; nearly all actives have a fitted effect of over 65% in size
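Purified B. subtilis ClpP, 10 microg/mL final in Tris/HCl pH8 with KCl, BSA, glycerol and Tween-20, cleaved an Abz/nitrotyrosine-quenched decapeptide. Fluorescence (ex 320, em 430) was read at 0 and 20 min at room temperature. Delta was normalized to 5.8 microM ADEP and DMSO/no-enzyme controls.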
DRD3 agonist – D3 dopamine receptor (human) agonism | P35462 | D3R DiscoveRx beta-arrestin cells, luminescence, 90 min | max activation, % | actives 0.58% (n = 410,000) | AID 652048; in the data active = max activation above about 30%; also: 0% is about no effect
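Agonist mode: compounds and dopamine controls were applied to plated cells for 90 min at 37 degrees C after an overnight attachment at 1500 cells/well. Luminescent read-out followed 30 - 60 minutes at room temperature with DiscoveRx detection reagent.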
* = called active by the depositor; ? = inconclusive; . = no result shown; ! = not confirmed by another sample. Compounds with a hit are over-represented: about 21% of the library has one in this group of screens. Unless noted, calls follow the shape of the dose curve; as a rule, active = well fitted inhibition curve with a large enough effect; inconclusive = small, poorly fitted or top-dose-only effect; inactive = flat fitted curve, though single readings scatter.

SMILES	IL1B secr inh	TDP1 cell noCPT	TDP1 cell CPT	DRD3 antagonist	ClpP mod	DRD3 agonist
CCOc1ccc(-n2c(SCC(=O)N3CCCc4ccccc43)nc3c([nH]c4ccccc43)c2=O)cc1	.	-13%	-24%	.	-6%	-9
CCOc1ccc(CCNC(=O)Cc2ccc(NC(=O)C3=C(C)OCCS3)cc2)cc1	-1	?	?	-8	-1%	-1
CN(C)C(=O)c1ccc(NC(=O)Cn2nc(-c3ccccc3)c3ccccc3c2=O)cc1	.	-22%	-22%	.	-1%	5
COc1cc(CN(C)CCc2ccccc2)ccc1OCc1ccccc1	?	26µM*	?	?	-1%	-12
O=C(O)CC1(CC(=O)Nc2ccc3sccc3c2)CCCCC1	8	-4%	2%	-10	0%	-3
CCO[C@@H]1OC(C(=O)NCc2ccccc2)=C[C@H](C2CCCCC2)[C@H]1CCCO	22	?	?	-15	-2%	-7
CCc1cccc(C)c1NC(=O)C1CCN(S(=O)(=O)c2cc(Br)cc3c2N(C(C)=O)CC3)CC1	.	2%	17%	.	1%	2
O=C(Nc1ccccc1)Nc1ncc(C(F)(F)F)cc1Cl	?	?	-10%	-23	-4%	-4
Cc1cccc(N(CC(=O)NCc2ccccc2)S(C)(=O)=O)c1C	.	-10%	-24%	.	-1%	-13
Cc1ccc(S(=O)(=O)N[C@H](CNCc2ccccc2)C(C)C)cc1	-8	?	?	-91*	1%	-17
COc1nc(N)nc2nc[nH]c12	-77*	4%	2%	59	0%	3
COc1ccc(C2CC(=O)N(Cc3cccc(C)c3)c3c2c(C)nn3-c2nc(C)cc(C)n2)c(OC)c1 (centres undefined)	.	?	?	.	2%	-5
COc1cccc(-n2cc(C(=O)NCc3ccc(C)cc3)c3ccccc3c2=O)c1	.	?	15µM*	.	-18%	-12
O=C(Nc1ccc(CN2CCCCC2)cc1)Nc1ccccc1Cl	?	?	?	-52*	1%	-28
Nc1ccc(-c2cc(-c3ccc(N)cc3)nc(-c3ccccc3)n2)cc1	-6	-12%	-9%	8	-3%	-5
CCc1nn2c(=O)cc(COC(=O)COc3ccc(OC)cc3)nc2s1	.	7%	-28%	.	-4%	-6
OC(COCc1ccc(Cl)cc1)CN1CCN(CC(O)COCc2ccc(Cl)cc2)CC1 (centres undefined)	?	15µM*	18µM*	20	0%	-5
CCOc1ccc(-c2ncnn2-c2sc3c(c2C#N)CCCCC3)cc1	.	?	-28%	.	0%	6
Cc1cccc(-n2c(C)cc(C=C3C(=O)c4ccccc4C3=O)c2C)c1	-58*	13µM*	?	-11	-2%	-3
COc1ccc(C(=O)N/N=C/c2cc3ccccc3[nH]c2=O)cc1	5	7%	-19%	-11	28µM*	5
CC(=O)Nc1cccc(-c2cc(NC(C)=O)c3ncc(-c4ccc(F)cc4)n3c2)c1	22	15µM*	?	0	5%	4
CCCCCCSc1cccc(-c2nc3cc(C)ccn3c2NCc2ccccc2)c1	-84*!	13µM*	13µM*	7	4%	33*!
O=C(Nc1ccc2c(c1)oc1ccccc12)C1CC1	43	9.2µM*	15µM*	2	-10%	-1
CC(C)(C)c1ccc(C(=O)NNC(=S)NC(=O)c2cccnc2)cc1	83	7.3µM*	7.3µM*	10	.	10

High-throughput results deposited in PubChem by National Center for Advancing Translational Sciences (NCATS).
